# According to publication PMC7862700, “An all-to-all approach to the identification of sequence-specific readers for epigenetic DNA modifications on cytosine”:
# How the values were obtained:
# Test in all cases: DAPPL (digital affinity profiling via proximity ligation, sequencing); 10 mM Tris-HCl pH 7.5, 50 mM NaCl, 1 mM DTT, 4% glycerol, room temperature, 30 min; GST-TFs on glutathione beads, 16-mer random dsDNA library, 0.1% formaldehyde crosslink after washing; high values mean tight binding
# FLI1 = biological target: T1, FLI1 (Homo sapiens, UniProt Q01543 1-452); settings: protein: recombinant; tags: N-terminal GST; dsDNA, one strand shown
# T1 sequence: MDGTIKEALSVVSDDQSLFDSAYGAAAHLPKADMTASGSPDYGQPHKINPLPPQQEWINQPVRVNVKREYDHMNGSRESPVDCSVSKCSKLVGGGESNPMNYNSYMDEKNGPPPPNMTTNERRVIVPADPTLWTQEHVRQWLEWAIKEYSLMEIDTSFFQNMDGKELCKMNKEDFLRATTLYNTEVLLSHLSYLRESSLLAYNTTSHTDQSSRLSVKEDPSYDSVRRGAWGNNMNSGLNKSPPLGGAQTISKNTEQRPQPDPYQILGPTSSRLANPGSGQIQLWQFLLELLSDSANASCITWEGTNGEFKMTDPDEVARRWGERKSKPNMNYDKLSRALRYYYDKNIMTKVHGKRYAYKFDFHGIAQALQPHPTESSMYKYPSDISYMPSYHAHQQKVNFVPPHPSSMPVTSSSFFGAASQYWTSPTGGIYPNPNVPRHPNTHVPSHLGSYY
# Summary of the method: (§1)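 Human transcription factors fused to GST were expressed in yeast, captured on glutathione beads, given DNA barcodes and pooled with a GST-only negative control. Pools were incubated with 200 nmole of a 16-mer random double-stranded DNA library in Tris/NaCl/DTT/glycerol buffer at room temperature for 30 min. They were then washed, crosslinked with 0.1% formaldehyde, proximity-ligated (BsaI/T4 ligase, 1 h, 37 °C), PCR-amplified and sequenced on an Illumina NextSeq500. Binding signal is each 6-mer's read frequency for a factor divided by its frequency for the GST control.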
# ELK1 = biological target: T2, ELK1 (Homo sapiens, UniProt P19419 1-428); settings: protein: recombinant; tags: N-terminal GST; dsDNA, one strand shown
# T2 sequence: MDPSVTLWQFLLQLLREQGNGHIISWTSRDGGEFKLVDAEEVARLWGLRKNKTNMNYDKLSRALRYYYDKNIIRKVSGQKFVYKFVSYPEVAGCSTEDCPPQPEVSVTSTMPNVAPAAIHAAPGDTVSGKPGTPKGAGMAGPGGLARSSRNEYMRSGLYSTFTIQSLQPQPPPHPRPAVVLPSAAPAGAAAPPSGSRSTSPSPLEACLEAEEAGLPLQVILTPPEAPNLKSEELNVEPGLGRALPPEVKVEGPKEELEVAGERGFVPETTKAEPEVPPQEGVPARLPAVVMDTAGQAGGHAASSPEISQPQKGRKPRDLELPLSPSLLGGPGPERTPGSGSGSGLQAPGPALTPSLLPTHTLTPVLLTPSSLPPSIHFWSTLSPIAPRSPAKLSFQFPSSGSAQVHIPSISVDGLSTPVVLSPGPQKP
# Summary of the method: as §1
# GABPA = biological target: T3, GABPA (Homo sapiens, UniProt Q06546 1-454); settings: protein: recombinant; tags: N-terminal GST; dsDNA, one strand shown
# T3 sequence: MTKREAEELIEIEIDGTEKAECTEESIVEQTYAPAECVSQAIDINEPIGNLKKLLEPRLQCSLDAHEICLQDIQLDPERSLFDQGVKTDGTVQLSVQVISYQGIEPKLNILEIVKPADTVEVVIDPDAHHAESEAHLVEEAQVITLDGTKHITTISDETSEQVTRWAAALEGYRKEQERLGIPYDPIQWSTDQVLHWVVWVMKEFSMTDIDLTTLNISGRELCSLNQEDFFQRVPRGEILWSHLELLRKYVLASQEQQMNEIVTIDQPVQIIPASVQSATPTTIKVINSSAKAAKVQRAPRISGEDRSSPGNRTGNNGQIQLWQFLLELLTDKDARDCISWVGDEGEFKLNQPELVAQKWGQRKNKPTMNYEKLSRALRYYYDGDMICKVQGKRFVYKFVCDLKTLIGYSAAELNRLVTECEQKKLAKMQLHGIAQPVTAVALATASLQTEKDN
# Summary of the method: as §1
# ERG = biological target: T4, ERG (Homo sapiens, UniProt P11308 1-479); settings: protein: recombinant; tags: N-terminal GST; dsDNA, one strand shown
# T4 sequence: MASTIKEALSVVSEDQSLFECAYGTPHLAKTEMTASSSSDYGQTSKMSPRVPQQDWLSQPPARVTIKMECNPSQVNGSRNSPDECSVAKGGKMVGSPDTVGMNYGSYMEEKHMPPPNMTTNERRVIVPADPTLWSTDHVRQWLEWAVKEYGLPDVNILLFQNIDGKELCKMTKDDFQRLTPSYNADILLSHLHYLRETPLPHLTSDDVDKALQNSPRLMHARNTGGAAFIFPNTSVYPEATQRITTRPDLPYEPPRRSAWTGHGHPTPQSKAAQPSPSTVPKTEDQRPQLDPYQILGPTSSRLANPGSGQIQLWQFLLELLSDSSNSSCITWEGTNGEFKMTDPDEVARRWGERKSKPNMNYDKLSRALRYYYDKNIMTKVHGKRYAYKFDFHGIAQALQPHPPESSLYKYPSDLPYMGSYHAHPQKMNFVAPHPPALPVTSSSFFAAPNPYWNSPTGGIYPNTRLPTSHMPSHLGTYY
# Summary of the method: as §1
# ELF1 = ELF1 (Homo sapiens, UniProt P32519 1-619); settings: protein: recombinant; tags: N-terminal GST; dsDNA, one strand shown
# Summary of the method: as §1
# EHF = biological target: T5, EHF (Homo sapiens, UniProt Q9NZC4 1-300); settings: protein: recombinant; tags: N-terminal GST; dsDNA, one strand shown
# T5 sequence: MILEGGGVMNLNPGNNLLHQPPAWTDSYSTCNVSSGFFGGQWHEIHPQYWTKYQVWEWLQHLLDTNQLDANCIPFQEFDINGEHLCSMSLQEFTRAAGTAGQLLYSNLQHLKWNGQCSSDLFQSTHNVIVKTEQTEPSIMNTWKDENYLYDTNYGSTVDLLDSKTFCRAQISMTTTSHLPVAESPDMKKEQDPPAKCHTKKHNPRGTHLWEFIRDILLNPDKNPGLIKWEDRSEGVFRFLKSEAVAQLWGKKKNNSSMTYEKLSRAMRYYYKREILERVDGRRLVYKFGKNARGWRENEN
# Summary of the method: as §1
# SPI1 = SPI1 (Homo sapiens, UniProt P17947 1-270); settings: protein: recombinant; tags: N-terminal GST; dsDNA, one strand shown
# Summary of the method: as §1
# SPIB = SPIB (Homo sapiens, UniProt Q01892 1-262); settings: protein: recombinant; tags: N-terminal GST; dsDNA, one strand shown
# Summary of the method: as §1
# ELK3 = biological target: T6, ELK3 (Homo sapiens, UniProt P41970 1-407); settings: protein: recombinant; tags: N-terminal GST; dsDNA, one strand shown
# T6 sequence: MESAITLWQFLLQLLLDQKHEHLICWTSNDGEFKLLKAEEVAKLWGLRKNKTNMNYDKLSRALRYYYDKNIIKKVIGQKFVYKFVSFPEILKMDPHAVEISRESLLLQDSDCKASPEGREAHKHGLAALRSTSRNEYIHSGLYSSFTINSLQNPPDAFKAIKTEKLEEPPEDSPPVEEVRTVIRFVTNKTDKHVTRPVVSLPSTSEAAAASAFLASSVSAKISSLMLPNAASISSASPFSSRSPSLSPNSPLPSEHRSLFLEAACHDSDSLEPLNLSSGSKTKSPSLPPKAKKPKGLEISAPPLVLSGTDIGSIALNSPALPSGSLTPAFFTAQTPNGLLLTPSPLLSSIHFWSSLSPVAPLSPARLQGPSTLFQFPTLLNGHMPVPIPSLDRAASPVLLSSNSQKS
# Summary of the method: as §1
# FEV = biological target: T7, FEV (Homo sapiens, UniProt Q99581 1-238); settings: protein: recombinant; tags: N-terminal GST; dsDNA, one strand shown
# T7 sequence: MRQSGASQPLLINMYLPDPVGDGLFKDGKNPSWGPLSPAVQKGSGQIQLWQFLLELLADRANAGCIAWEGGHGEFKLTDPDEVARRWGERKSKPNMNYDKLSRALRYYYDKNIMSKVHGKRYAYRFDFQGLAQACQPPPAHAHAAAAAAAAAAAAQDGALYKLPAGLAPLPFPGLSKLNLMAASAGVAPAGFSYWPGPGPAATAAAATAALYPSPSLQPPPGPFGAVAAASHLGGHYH
# Summary of the method: as §1
# ETV5 = ETV5 (Homo sapiens, UniProt P41161 1-510); settings: protein: recombinant; tags: N-terminal GST; dsDNA, one strand shown
# Summary of the method: as §1
# HSF1 = HSF1 (Homo sapiens, UniProt Q00613 1-529); settings: protein: recombinant; tags: N-terminal GST; chain copies: 3; dsDNA, one strand shown
# Summary of the method: as §1
# SPIC = biological target: T8, SPIC (Homo sapiens, UniProt Q8N5J4 1-248); settings: protein: recombinant; tags: N-terminal GST; dsDNA, one strand shown
# T8 sequence: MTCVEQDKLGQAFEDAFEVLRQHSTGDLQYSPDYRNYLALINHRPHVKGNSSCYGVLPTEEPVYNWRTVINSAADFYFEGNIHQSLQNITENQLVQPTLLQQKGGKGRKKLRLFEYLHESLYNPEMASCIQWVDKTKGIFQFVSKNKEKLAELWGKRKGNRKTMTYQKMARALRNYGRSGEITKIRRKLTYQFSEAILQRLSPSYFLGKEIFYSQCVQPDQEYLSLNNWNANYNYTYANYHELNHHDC
# Summary of the method: as §1
# ELF4 = ELF4 (Homo sapiens, UniProt Q99607 1-663); settings: protein: recombinant; tags: N-terminal GST; dsDNA, one strand shown
# Summary of the method: as §1
# ELK4 = biological target: T9, ELK4 (Homo sapiens, UniProt P28324-2 1-405); settings: protein: recombinant; tags: N-terminal GST; dsDNA, one strand shown
# T9 sequence: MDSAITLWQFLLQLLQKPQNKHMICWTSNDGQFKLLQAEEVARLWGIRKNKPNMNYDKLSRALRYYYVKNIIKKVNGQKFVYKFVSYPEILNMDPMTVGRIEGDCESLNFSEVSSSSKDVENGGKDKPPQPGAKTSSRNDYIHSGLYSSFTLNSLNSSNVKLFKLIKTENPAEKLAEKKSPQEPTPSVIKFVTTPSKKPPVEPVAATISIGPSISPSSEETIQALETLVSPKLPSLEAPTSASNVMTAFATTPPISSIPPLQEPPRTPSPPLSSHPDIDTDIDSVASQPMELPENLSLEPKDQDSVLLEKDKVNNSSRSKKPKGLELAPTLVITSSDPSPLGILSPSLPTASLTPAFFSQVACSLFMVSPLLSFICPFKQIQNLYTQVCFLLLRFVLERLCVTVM
# Summary of the method: as §1
# ETV2 = biological target: T10, ETV2 (Homo sapiens, UniProt O00321 1-342); settings: protein: recombinant; tags: N-terminal GST; dsDNA, one strand shown
# T10 sequence: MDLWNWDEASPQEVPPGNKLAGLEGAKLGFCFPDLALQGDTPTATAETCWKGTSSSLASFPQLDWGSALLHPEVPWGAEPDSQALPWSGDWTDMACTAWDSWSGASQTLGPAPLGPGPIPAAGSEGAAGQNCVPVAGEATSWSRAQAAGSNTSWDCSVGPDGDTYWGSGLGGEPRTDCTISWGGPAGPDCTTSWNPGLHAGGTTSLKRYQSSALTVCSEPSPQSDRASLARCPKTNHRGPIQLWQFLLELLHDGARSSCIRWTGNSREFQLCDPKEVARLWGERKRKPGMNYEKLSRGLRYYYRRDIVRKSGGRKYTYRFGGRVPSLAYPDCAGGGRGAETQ
# Summary of the method: as §1
# ELF3 = biological target: T11, ELF3 (Homo sapiens, UniProt P78545 1-371); settings: protein: recombinant; tags: N-terminal GST; dsDNA, one strand shown
# T11 sequence: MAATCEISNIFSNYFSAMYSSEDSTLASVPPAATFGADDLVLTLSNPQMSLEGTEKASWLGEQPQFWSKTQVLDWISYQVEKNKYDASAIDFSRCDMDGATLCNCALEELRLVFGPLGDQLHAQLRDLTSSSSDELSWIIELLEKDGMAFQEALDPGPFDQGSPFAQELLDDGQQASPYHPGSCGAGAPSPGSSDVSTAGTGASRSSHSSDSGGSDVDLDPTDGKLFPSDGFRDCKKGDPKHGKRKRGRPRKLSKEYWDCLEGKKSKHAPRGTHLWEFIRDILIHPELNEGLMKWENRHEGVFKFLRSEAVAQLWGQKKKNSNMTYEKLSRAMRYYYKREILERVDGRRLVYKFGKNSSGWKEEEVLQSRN
# Summary of the method: as §1
# CRX = CRX (Homo sapiens, UniProt O43186 1-299); settings: protein: recombinant; tags: N-terminal GST; dsDNA, one strand shown
# Summary of the method: as §1
# ETV1 = ETV1 (Homo sapiens, UniProt P50549 1-477); settings: protein: recombinant; tags: N-terminal GST; dsDNA, one strand shown
# Summary of the method: as §1
# Sequence of CRX (O43186 whole entry): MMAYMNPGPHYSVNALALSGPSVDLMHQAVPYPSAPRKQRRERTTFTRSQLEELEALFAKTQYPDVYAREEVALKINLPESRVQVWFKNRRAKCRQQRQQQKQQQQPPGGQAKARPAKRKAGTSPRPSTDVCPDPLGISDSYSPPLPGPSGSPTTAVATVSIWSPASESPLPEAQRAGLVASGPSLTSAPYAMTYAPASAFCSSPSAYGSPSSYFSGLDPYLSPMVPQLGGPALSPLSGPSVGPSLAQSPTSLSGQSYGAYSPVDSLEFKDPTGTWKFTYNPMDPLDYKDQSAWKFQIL
# Sequence of ETV5 (P41161 whole entry): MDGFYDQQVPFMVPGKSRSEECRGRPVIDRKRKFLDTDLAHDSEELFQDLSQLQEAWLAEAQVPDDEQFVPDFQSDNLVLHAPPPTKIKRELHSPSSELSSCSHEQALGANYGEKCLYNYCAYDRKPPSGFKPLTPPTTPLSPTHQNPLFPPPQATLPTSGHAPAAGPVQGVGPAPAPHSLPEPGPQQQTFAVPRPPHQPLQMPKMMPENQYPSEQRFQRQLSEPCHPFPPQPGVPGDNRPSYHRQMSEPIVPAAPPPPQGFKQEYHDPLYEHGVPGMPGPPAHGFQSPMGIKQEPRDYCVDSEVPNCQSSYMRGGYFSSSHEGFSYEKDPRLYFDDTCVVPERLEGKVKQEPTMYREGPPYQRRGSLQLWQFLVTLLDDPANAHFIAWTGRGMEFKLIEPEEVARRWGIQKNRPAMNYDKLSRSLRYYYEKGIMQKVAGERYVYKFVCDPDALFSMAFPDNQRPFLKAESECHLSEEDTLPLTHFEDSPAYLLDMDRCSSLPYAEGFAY
# Sequence of HSF1 (Q00613 whole entry): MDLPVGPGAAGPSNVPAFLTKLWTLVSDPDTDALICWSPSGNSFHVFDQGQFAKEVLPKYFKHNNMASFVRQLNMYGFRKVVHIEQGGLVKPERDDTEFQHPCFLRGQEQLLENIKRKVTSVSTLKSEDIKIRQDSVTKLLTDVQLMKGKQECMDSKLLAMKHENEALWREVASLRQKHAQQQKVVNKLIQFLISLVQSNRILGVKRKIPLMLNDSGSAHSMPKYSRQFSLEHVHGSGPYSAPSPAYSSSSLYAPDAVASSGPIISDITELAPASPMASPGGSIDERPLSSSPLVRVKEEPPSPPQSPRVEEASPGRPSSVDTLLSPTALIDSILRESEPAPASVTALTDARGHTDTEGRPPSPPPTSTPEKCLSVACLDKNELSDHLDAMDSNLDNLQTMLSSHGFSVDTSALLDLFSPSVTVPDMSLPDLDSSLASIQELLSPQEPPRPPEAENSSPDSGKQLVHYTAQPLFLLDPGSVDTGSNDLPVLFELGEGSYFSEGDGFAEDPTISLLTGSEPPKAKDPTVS
# Sequence of SPIB (Q01892 whole entry): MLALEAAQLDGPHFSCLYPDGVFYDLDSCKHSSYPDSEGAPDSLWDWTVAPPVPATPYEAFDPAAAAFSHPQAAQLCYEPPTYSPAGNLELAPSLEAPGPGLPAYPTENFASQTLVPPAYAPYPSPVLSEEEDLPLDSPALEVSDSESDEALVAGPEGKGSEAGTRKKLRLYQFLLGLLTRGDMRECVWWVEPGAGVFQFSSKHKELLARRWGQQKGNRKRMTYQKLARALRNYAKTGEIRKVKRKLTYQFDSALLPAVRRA
# Sequence of ETV1 (P50549 whole entry): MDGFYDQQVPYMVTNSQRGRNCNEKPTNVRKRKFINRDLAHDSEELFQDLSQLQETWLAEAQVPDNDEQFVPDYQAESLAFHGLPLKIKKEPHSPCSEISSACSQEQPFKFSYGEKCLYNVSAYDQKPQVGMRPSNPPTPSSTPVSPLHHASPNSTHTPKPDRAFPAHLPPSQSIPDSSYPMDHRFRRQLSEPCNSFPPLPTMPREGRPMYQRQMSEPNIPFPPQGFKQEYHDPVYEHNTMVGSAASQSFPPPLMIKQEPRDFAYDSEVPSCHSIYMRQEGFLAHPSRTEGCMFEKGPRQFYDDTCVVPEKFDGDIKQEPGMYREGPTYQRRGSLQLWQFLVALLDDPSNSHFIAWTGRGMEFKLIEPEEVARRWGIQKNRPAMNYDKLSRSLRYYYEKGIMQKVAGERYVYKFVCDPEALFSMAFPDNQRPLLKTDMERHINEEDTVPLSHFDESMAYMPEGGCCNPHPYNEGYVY
# Sequence of ELF4 (Q99607 whole entry): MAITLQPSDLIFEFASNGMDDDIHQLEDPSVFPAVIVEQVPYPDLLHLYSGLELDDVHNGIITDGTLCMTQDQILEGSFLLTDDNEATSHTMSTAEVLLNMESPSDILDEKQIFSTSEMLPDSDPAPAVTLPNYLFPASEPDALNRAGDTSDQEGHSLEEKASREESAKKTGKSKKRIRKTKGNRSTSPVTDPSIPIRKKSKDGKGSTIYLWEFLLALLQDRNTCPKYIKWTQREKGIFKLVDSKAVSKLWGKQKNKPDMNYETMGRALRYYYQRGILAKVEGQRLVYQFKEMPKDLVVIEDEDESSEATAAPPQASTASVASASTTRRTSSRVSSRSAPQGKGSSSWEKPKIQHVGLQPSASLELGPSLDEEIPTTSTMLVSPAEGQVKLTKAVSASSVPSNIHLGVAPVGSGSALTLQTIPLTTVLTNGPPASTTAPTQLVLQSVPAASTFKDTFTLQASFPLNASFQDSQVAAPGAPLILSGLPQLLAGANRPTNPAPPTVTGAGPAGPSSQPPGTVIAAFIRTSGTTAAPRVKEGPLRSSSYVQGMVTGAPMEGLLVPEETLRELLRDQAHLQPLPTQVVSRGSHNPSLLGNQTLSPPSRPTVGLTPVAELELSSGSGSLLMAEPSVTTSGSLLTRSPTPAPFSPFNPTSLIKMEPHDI
# Sequence of ELF1 (P32519 whole entry): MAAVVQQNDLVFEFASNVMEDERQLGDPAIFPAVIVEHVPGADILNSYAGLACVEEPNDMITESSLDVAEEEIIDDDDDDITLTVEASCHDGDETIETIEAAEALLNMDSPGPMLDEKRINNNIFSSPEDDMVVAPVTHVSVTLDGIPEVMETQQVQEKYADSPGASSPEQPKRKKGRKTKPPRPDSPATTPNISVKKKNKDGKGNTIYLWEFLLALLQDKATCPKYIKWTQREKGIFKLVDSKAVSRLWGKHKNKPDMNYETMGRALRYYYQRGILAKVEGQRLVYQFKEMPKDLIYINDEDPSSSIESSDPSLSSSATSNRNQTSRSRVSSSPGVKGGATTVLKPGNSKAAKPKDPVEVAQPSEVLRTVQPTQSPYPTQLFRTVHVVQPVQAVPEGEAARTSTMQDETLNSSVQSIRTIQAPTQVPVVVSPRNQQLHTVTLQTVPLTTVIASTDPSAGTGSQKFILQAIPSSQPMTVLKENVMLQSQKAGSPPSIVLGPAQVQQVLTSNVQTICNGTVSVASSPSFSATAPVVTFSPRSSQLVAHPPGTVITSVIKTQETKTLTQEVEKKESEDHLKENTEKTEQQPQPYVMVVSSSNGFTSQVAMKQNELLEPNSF
sequence,measurement,setting,value
AATGCC,binding signal,FLI1,"1.06 fold enrichment (6-mer frequency, TF over GST control)"
same,binding signal,ELK1,"1.19 fold enrichment (6-mer frequency, TF over GST control)"
same,binding signal,GABPA,"1.17 fold enrichment (6-mer frequency, TF over GST control)"
same,binding signal,ERG,"1.18 fold enrichment (6-mer frequency, TF over GST control)"
same,binding signal,ELF1,"1.13 fold enrichment (6-mer frequency, TF over GST control)"
same,binding signal,EHF,"1.18 fold enrichment (6-mer frequency, TF over GST control)"
same,binding signal,SPI1,"1.06 fold enrichment (6-mer frequency, TF over GST control)"
same,binding signal,SPIB,"1.17 fold enrichment (6-mer frequency, TF over GST control)"
same,binding signal,ELK3,"1.08 fold enrichment (6-mer frequency, TF over GST control)"
same,binding signal,FEV,"1.23 fold enrichment (6-mer frequency, TF over GST control)"
same,binding signal,ETV5,"1.2 fold enrichment (6-mer frequency, TF over GST control)"
same,binding signal,HSF1,"1.07 fold enrichment (6-mer frequency, TF over GST control)"
same,binding signal,SPIC,"1.07 fold enrichment (6-mer frequency, TF over GST control)"
same,binding signal,ELF4,"1.21 fold enrichment (6-mer frequency, TF over GST control)"
same,binding signal,ELK4,"1.16 fold enrichment (6-mer frequency, TF over GST control)"
same,binding signal,ETV2,"1.06 fold enrichment (6-mer frequency, TF over GST control)"
same,binding signal,ELF3,"1.24 fold enrichment (6-mer frequency, TF over GST control)"
same,binding signal,CRX,"1.16 fold enrichment (6-mer frequency, TF over GST control)"
same,binding signal,ETV1,"1.11 fold enrichment (6-mer frequency, TF over GST control)"
